Assay outcomes from PubChem BioAssay.
Only a sample is shown.
aSyn 5UTR act = Activators via SNCA 5'UTR binding, MLPCN | AID 1814 | activity score, % (tested at 7.5 µM), hits read low | actives 7.1% (n = 300,000) | alpha-synuclein 5'UTR reporter, activators screen; in the data active = activity score below about -60%
Active calls of the source: *.

SMILES	aSyn 5UTR act
CCCc1ccc2oc(C(=O)N(C)Cc3nccs3)c(C)c2c1	-148.8*
C[C@@H]1OC(Nc2ccc(N=Nc3ccccc3)cc2)[C@H](O)[C@H](O)[C@H]1O (stereo partly drawn)	-88.5*
O=C(CSc1nnc(-c2ccccn2)o1)Nc1ccccc1C(F)(F)F	-104.5*
COc1ccccc1-c1cc(C(=O)Nc2ccc(F)cc2F)no1	-155.3*
Cc1nc2c(C(=O)N3CCCCC3)cnn2c(C)c1Cc1ccccc1F	-117.2*
O=C(NCCCN1CCOCC1)C(=O)N/N=C/c1c2ccccc2cc2ccccc12	66.7
O=C(Nc1ccc(OC(F)F)c(Cl)c1)c1cccc(OC(F)F)c1	-82.5*
Cc1cccc(N2CSC3=C(C#N)C(c4ccc(C)o4)CC(=O)N3C2)c1 (stereo not drawn)	-85.5*
O=C(COC(=O)c1ccccc1-n1cnnn1)c1ccc(F)cc1	-145.2*
COc1cc(CNc2ccc3[nH]c(=O)[nH]c3c2)ccc1OCc1ccccc1F	-107.4*
Cc1cc(C)c(C(=O)CN2C(=O)NC3(CCCCCC3)C2=O)cc1C	-72.2*
COc1cccc2[nH]c(=O)c(-c3ccccc3)cc12	-136.4*
CCOC(=O)/C(=C\c1cccnc1)C(=O)c1cc(C(C)=O)c(Nc2ccccc2)s1	82.9
Cc1c(OCC(=O)Nc2cccnc2)ccc2c3c(c(=O)oc12)CCC3	57.7
CCC1CCCCN1CC(O)Cn1c2ccccc2n2c(=O)cc(C)c(C#N)c12 (stereo not drawn)	-63.8*
C=CCOC(=O)/C(=C\c1ccccc1)NC(=O)c1ccc(C)cc1	-175.1*
CCOC(=O)C1CCN(C(=O)CN2C(=O)COc3ccc(C(C)(C)C)cc32)CC1	-111.2*
Nc1c2ccccc2nc2ccccc12	89.4
Clc1ccccc1N=C1NN=C(c2cccs2)CS1	-160.1*
Oc1c(C=Nc2ccc(Cl)cn2)sc2ccccc12	-180.0*
c1ccc(NCC2OCc3ccccc3CO2)cc1	-147.0*
Cc1ccc(Nc2nnc(-c3ccccc3N)o2)cc1C	-134.9*
O=C(NC1CCCCCCC1)c1cccc(Cl)c1	-165.6*
O=C(Nc1nc2cc3c(cc2s1)OCO3)C1CCCCC1	-139.5*
Clc1ccc(-c2nc(NCCN3CCOCC3)c3ccccc3n2)cc1	-89.5*
SMILES	aSyn 5UTR act
COc1cc(-c2noc(C)c2C#Cc2ccsc2)cc(OC)c1OC	68.8
CCC(=O)Nc1cccc(-n2nnnc2SCC(=O)c2ccc(C)c(C)c2)c1	-84.1*
O=C(Nc1ccc2oc(=O)ccc2c1)c1cc2ccccc2o1	-176.6*
Cc1cccc(OCC(=O)Nc2sc3c(c2C#N)CCC3)c1	-99.5*
O=C(NC(=S)NC1CCCCC1)c1ccc(F)cc1	-162.3*
C/C(=N/NC(=O)c1ccoc1C)C12CC3CC(CC(C3)C1)C2	-158.2*
N#C/C(=C\c1c(Cl)cccc1Cl)c1nc2ccccc2[nH]1	-63.7*
COCCn1c(C)cc(C2=NNC(=Nc3ccccc3F)SC2)c1C	91.4
Cc1ccc2c(c1)C(c1ccncc1)=NNC(c1ccccc1)=N2	-127.0*
O=C(N/N=C/c1ccc(N2CCOCC2)cc1)c1cccs1	-178.6*
Cc1cccc(/N=C/c2c(O)[nH]c3ccccc23)n1	-210.9*
C/C(=N/Nc1ccc([N+](=O)[O-])cc1)c1c[nH]c2ccccc12	-171.2*
Nc1nn(-c2ccccc2)nc1C(=O)OCc1ccccc1	-62.5*
S=C(NCCc1ccccc1)Nc1cnc2ccccc2c1	-114.8*
CCn1nnc(NC(=O)c2cccc(-c3cc4ccccc4oc3=O)c2)n1	-104.9*
COc1ccc(NC(=O)c2[nH]c(C)c(C(C)=O)c2C)cc1	-193.5*
COc1ccc(OCC(=O)Nc2cccc(NC(=O)COc3ccc(OC)cc3)n2)cc1	-135.6*
CC(/C=N/NC(=O)c1ccccc1F)=C\c1ccccc1	-137.8*
COc1ccc(NCc2nnc(SCC(=O)Nc3cc(C)cc(C)c3)o2)cc1	-64.7*
N#C/C(=N\Nc1ccccc1)C(=N)N1CCCCCC1	-170.9*
CCOC(=O)c1c(C)[nH]c(C(=O)N/N=C\c2ccccc2O)c1C	86.8
O=C(NNc1c2ccccc2nc2ccccc12)c1ccc(O)cc1O	-78.6*
COc1cc(NC(=O)c2ccc3snnc3c2)cc(OC)c1	-64.6*
O=C(c1cc(-c2ccccc2)on1)N1CCCCCC1	-199.9*
N#C/C(C(N)=O)=C1/CCc2ccccc2N1	-62.8*
SMILES	aSyn 5UTR act
Cc1ccc(-n2c(C)c(C)c3c(NCCO)ncnc32)cc1	-106.6*
Cn1c(-c2ccccc2)cnc1N	-121.9*
O=C(Nc1ccccc1)ON=C1CCCC1	-82.2*
CCN1C(=O)/C(=C\C=C2/C=CC=CN2CC)SC1=S	-124.5*
S=c1nc2ccccc2c2nc(-c3ccccc3)[nH]n12	-63.6*
CC(=O)Cn1nnc2sc3c(c2c1=O)CCC(C(C)(C)C)C3 (stereo not drawn)	-112.6*
